According to the supplement of paper PMC8728848:
The entries come from a sample that favours the strongest signals as a whole.

Legend:
Assay in all cases: glycan array binding signal (z-score within array); higher = stronger binding
Conditions in all cases: glycan notation: IUPAC condensed, linker removed
[1] = biological target: Fuc(a1-2)Gal(b1-3)GalNAc(b1-3)Gal(a1-4)Gal(b1-4)Glc
Procedure, shortened: (§1)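 The Consortium for Functional Glycomics database supplied 3228 glycan arrays, of which those lacking an available protein sequence were dropped. The binding signal, a within-array Z-score, was averaged across arrays of the same protein sequence and across linkers. Negative scores can be read as non-binding.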

[2] = biological target: Fuc(a1-2)Gal(b1-3)GlcNAc(b1-3)[Gal(b1-4)GlcNAc(b1-6)]Gal(b1-4)Glc
Procedure, shortened: as §1

[3] = biological target: Fuc(a1-2)Gal(b1-3)[Fuc(a1-4)]GlcNAc(b1-2)Man(a1-3)[Fuc(a1-2)Gal(b1-3)[Fuc(a1-4)]GlcNAc(b1-2)Man(a1-6)]Man(b1-4)GlcNAc(b1-4)[Fuc(a1-6)]GlcNAc(b1-4)[Fuc(a1-6)]GlcNAc
Procedure, shortened: as §1

[4] = biological target: Fuc(a1-2)Gal(b1-4)GlcNAc(b1-3)GalNAc
Procedure, shortened: as §1

[5] = biological target: Fuc(a1-2)Gal(b1-4)GlcNAc(b1-3)[Fuc(a1-2)Gal(b1-4)GlcNAc(b1-6)]GalNAc
Procedure, shortened: as §1

[6] = biological target: Fuc(a1-2)Gal(b1-4)GlcNAc(b1-3)[Fuc(a1-3)[Gal(b1-4)]GlcNAc(b1-6)]Gal(b1-4)Glc
Procedure, shortened: as §1

[7] = biological target: Fuc(a1-2)Gal(b1-4)[Fuc(a1-3)]GlcNAc
Procedure, shortened: as §1

[8] = biological target: Fuc(a1-2)[Gal(a1-3)]Gal(b1-3)GlcNAc(b1-6)GalNAc
Procedure, shortened: as §1

[9] = biological target: Fuc(a1-2)[Gal(a1-3)]Gal(b1-4)GlcNAc(b1-2)Man(a1-3)[Fuc(a1-2)[Gal(a1-3)]Gal(b1-4)GlcNAc(b1-2)Man(a1-6)]Man(b1-4)GlcNAc(b1-4)GlcNAc
Procedure, shortened: as §1

[10] = biological target: Fuc(a1-2)[Gal(a1-4)]Gal(b1-4)GlcNAc
Procedure, shortened: as §1

[11] = biological target: Fuc(a1-2)[GalNAc(a1-3)]Gal(b1-4)GlcNAc(b1-6)GalNAc
Procedure, shortened: as §1

Gal(a1-3)Gal(b1-3)GlcNAc = biological target: Gal(a1-3)Gal(b1-3)GlcNAc
Procedure, shortened: as §1

[12] = biological target: Gal(a1-3)Gal(b1-3)GlcNAc(b1-2)Man(a1-3)[Gal(a1-3)Gal(b1-3)GlcNAc(b1-2)Man(a1-6)]Man(b1-4)GlcNAc(b1-4)GlcNAc
Procedure, shortened: as §1

[13] = biological target: Gal(a1-3)[Gal(a1-4)]Gal(b1-4)GlcNAc
Procedure, shortened: as §1

Gal(a1-4)GlcNAc = biological target: Gal(a1-4)GlcNAc
Procedure, shortened: as §1

[14] = biological target: Gal(b1-3)GlcNAc(b1-3)Gal(b1-4)GlcNAc(b1-6)[Gal(b1-3)GlcNAc(b1-3)]Gal(b1-4)Glc
Procedure, shortened: as §1

[15] = biological target: Gal(b1-3)[Fuc(a1-4)]GlcNAc(b1-2)Man(a1-3)[Gal(b1-3)[Fuc(a1-4)]GlcNAc(b1-2)Man(a1-6)]Man(b1-4)GlcNAc(b1-4)[Fuc(a1-6)]GlcNAc
Procedure, shortened: as §1

Gal(b1-4)Glc = biological target: Gal(b1-4)Glc
Procedure, shortened: as §1

Gal(b1-4)Glc6S = biological target: Gal(b1-4)Glc6S
Procedure, shortened: as §1

[16] = biological target: Gal(b1-4)GlcNAc(b1-3)Gal(b1-3)GlcNAc
Procedure, shortened: as §1

[17] = biological target: Gal(b1-4)GlcNAc(b1-3)Gal(b1-4)GlcNAc(b1-2)[Gal(b1-4)GlcNAc(b1-3)Gal(b1-4)GlcNAc(b1-6)]Man(a1-6)[Gal(b1-4)GlcNAc(b1-3)Gal(b1-4)GlcNAc(b1-2)Man(a1-3)]Man(b1-4)GlcNAc(b1-4)[Fuc(a1-6)]GlcNAc
Procedure, shortened: as §1

[18] = biological target: Gal(b1-4)GlcNAc(b1-3)Gal(b1-4)GlcNAc(b1-3)Gal(b1-4)GlcNAc(b1-3)Gal(b1-4)GlcNAc(b1-3)Gal(b1-4)GlcNAc(b1-3)Gal(b1-4)GlcNAc(b1-2)Man(a1-3)[Gal(b1-4)GlcNAc(b1-3)Gal(b1-4)GlcNAc(b1-3)Gal(b1-4)GlcNAc(b1-3)Gal(b1-4)GlcNAc(b1-3)Gal(b1-4)GlcNAc(b1-3)Gal(b1-4)GlcNAc(b1-2)Man(a1-6)]Man(b1-4)GlcNAc(b1-4)GlcNAc
Procedure, shortened: as §1

[19] = biological target: Gal(b1-4)GlcNAc(b1-3)Gal(b1-4)GlcNAc(b1-3)GalNAc
Procedure, shortened: as §1

[20] = biological target: Gal(b1-4)GlcNAc(b1-3)[Gal(b1-4)GlcNAc(b1-6)]Gal(b1-4)GlcNAc
Procedure, shortened: as §1

Gal4S(b1-4)GlcNAc = biological target: Gal4S(b1-4)GlcNAc
Procedure, shortened: as §1

Gal6S(b1-3)GlcNAc = biological target: Gal6S(b1-3)GlcNAc
Procedure, shortened: as §1

B1: PX14375F-bfa-539-21-539 (Bacteroides fragilis) (protein)
chain: EDFLQKDPPSSPSQSVFWQKKSDFESALAGTYSVMYSGVFSQIMPCLDGLTDNAIVQHSEGTYGWAKTIAQGDLTPNQGGFVTDIYGNCYKGIARVHILMEQLDQYTGSDISADEKKFMLAQCKALRGYFYSWLYQCYKEVPVVTQSLDLNTMYQPKATRAEVLNRVMTDYDEAISELPDKLYSDSQTSGRFTVSAVKALKARILLFDAYDSNGKAISSKMEEVLTLLQSIKGYSLAARVRDNFISEKQLASPEIMFSVRFLRPNLTHSMDLYYGAWAVLDPTRNMVDAFECTDGKPWGESPLTVRPDESILYGNDDALKKAERAKMFMNRDRRLYESVNHSMMANFVDDGFKDEEVQVNESNNKGPTGFSALKYVQPTDVTPGYSTVSDADIVVLRYAHVLLMIAEAENEAHGATTTALNAINEVRTRSGQPAIEAGISQDDLRERIRNEWRIETCFEGLRYFQLKRWKLMDKRVNGVEDPAYPGYIKVYKPAFEFFPIPQSEIDKAGGVLKQDPAYE
[1]
  glycan array binding signal (z-score): 1.21
[2]
  glycan array binding signal (z-score): -0.583
[3]
  glycan array binding signal (z-score): 0.238
[4]
  glycan array binding signal (z-score): 0.334
[5]
  glycan array binding signal (z-score): 0.212
[6]
  glycan array binding signal (z-score): 0.539
[7]
  glycan array binding signal (z-score): -0.409
[8]
  glycan array binding signal (z-score): -0.329
[9]
  glycan array binding signal (z-score): 6.22
[10]
  glycan array binding signal (z-score): 2.7
[11]
  glycan array binding signal (z-score): -0.169
Gal(a1-3)Gal(b1-3)GlcNAc
  glycan array binding signal (z-score): -0.042
[12]
  glycan array binding signal (z-score): 2.35
[13]
  glycan array binding signal (z-score): 3.97
Gal(a1-4)GlcNAc
  glycan array binding signal (z-score): -0.504
[14]
  glycan array binding signal (z-score): -0.107
[15]
  glycan array binding signal (z-score): 2.29
Gal(b1-4)Glc
  glycan array binding signal (z-score): -0.577
Gal(b1-4)Glc6S
  glycan array binding signal (z-score): 0.083
[16]
  glycan array binding signal (z-score): -0.243
[17]
  glycan array binding signal (z-score): 5.95
[18]
  glycan array binding signal (z-score): 4.05
[19]
  glycan array binding signal (z-score): 2.44
[20]
  glycan array binding signal (z-score): 0.637
Gal4S(b1-4)GlcNAc
  glycan array binding signal (z-score): -0.679
Gal6S(b1-3)GlcNAc
  glycan array binding signal (z-score): -0.321
